Measurements from PubChem BioAssay AID1117362 (Southern Research Institute, 2015).
About 100 (2.8%) of roughly 3,600 compounds were called active. The list is a sample of the results. Values without a mark were called inactive.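 The calls were made as follows: active = inhibition above 30% at one or more concentrations, seen consistently on every test date; inconclusive = results that disagree between repeat test dates; inactive = the rest.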

Experiment: GST-antibody interaction or FRET quenching – biochemical, TR-FRET, artefact control for Vif-APOBEC3G degradation inhibitor project, dose response (AID 1117362);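 also: biotinylated GST protein used in place of GST-Vif 1-94 and biotin-A3G peptide; detects fluorescence quenchers or blockers of GST binding to anti-GST antibody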
Conditions: TR-FRET counter screen, biotin-GST/anti-GST signal; series mostly up to 100 µM; inhibition: at the top concentration

Compound	inhibition [%]
CNc1ccccc(-c2ccc3cc4c(cc3n2)OCO4)c1=O	6.22
O=C(Nc1ccc(F)cc1)C(c1ccccc1)N1CCN(S(=O)(=O)c2ccc3ccccc3c2)CC1 (configuration not stated)	-1.89
O=C(O)CCCCC1CCSS1 (configuration not stated)	-2.13
COc1ccc(NC(=S)NCCc2ccccc2OC)c(OC)c1	-8.17
Cc1ccc[n+](-c2[nH]c(=O)sc2/C=N/NC(=O)c2ccccc2[O-])c1	0.56
CCOc1cc(CNc2ccc(O)cc2)ccc1OCc1ccc(Cl)cc1Cl	-7.67
Cc1cc2ccccc2n1CCNC(=O)C1CCCCC1	22.4
CCC(C)(C)n1nnnc1C(c1ccc2ncccc2c1)N1CCN(c2ccc(O)cc2)CC1 (configuration not stated)	11.3
O=C(NC1CCC(C(=O)O)CC1)OCc1ccccc1 (configuration not stated)	1.11
Cc1cc(C(=O)O)ccc1-n1c(C)ccc1C	4.73
COCCNC(=O)c1ccc(CS(=O)(=O)c2c(Cl)cccc2Cl)o1	4.28
Cc1ccc(NC(=O)CN(C)C(=O)c2cccc(-n3cccc3)c2)cc1	1.89
CC(/C=N/n1c(-c2ccncc2)n[nH]c1=S)=C\c1ccco1	7.56
Cc1cc(NC(=O)CCNS(=O)(=O)c2cc(Br)cnc2N)ccc1Br	5.53
CC(C)CC(=O)Nc1nnc(-c2ccco2)s1	0.89
S=c1[nH]nc(COc2ccc3c(c2)OCO3)n1-c1ccccc1	4.81
Cc1ccc(/C=C/C(=O)Nc2cccc(S(=O)(=O)N3CCOCC3)c2)o1	3.12
COC(=O)C1=C(C)NC(=O)/C1=C\c1cc(C)n(-c2ccccc2C)c1C	0.71
O=C(Nc1ccn(-c2ccccc2)n1)c1ccccc1Br	-3.02
CN(C)C(=O)c1nc2ccc(Cl)cn2c1CN1CCCC(OCc2ccccc2)C1 (configuration not stated)	5.59
CCc1c(C)sc(NC(=O)c2cc(-c3ccco3)on2)c1C#N	1.8
O=C(Nc1ccccc1)C1=C(O)CC(c2ccco2)CC1=Nc1ccccc1 (configuration not stated)	-0.44

Compound	inhibition [%]
O=C(CSc1nnnn1-c1ccccc1)Nc1ncc2c(n1)CC(c1ccco1)CC2=O (configuration not stated)	0.22
Oc1ccc2ccccc2c1C1Nc2cccc3cccc(c23)N1	1.78
CCCCC(=O)NC(=S)Nc1cc(C(=O)O)ccc1Cl	2.22
Cc1cc(C(=O)CSc2nc3ccccc3c(=O)[nH]2)c(C)n1C	2.05
CSc1nc(NCCOCCO)c2sc3nc(-c4ccco4)c4c(c3c2n1)CCC4	6.36
Cc1cc(C)nc(N2CCC(C(=O)O)CC2)n1	0.27
CCOC(=O)Cc1cc(=O)n2[nH]c(C)cc2n1	-1.93
COc1cc(C(=O)NCC(c2ccco2)N2CCCC2)ccc1OCc1c(C)noc1C (configuration not stated)	4.39
Cn1cccc1C(=O)NC(=O)COC(=O)CC12CC3CC(CC(Br)(C3)C1)C2	4.29
CC(=O)Nc1ccc(NC(=O)C(C)OC(=O)CC23CC4CC(CC(Br)(C4)C2)C3)cc1 (configuration not stated)	2.41
O=P(O)(CN1CCCCCC1)CN1CCCCCC1	2.91
O=C1CC(Nc2ccc(N3CCOCC3)cc2)C(=O)N1c1ccccc1F (configuration not stated)	4.96
COc1ccc2[nH]c(=O)c(CN(Cc3ccco3)C(c3nnnn3Cc3ccccc3)C(C)C)cc2c1 (configuration not stated)	8.05
O=c1oc(/C=C/c2ccco2)nc2sc3c(c12)CCC3	1.89
CCc1cc(=O)n2[nH]c(C)c(-c3ccccc3OC)c2n1	-1.39
O=C(Nc1ccccc1N1CCCC1)c1ccc(Br)o1	5.44
CC(=O)c1cccc(NC(=O)CN2C(=O)NC3(CCCCCCC3)C2=O)c1	5.93
CCC(c1nnnn1Cc1ccco1)N(Cc1ccccc1OC)Cc1cc2cc(C)ccc2[nH]c1=O (configuration not stated)	-4.56
CCOC(=O)C1CCCN(C(=O)c2ccc(CNc3c(N4CCC(C)CC4)c(=O)c3=O)cc2)C1 (configuration not stated)	-4.81
COC(=O)CCCC(=O)Nc1c(F)c(F)c(F)c(F)c1F	-2.58
COC(=O)C(C)Sc1nnc(Cc2cc(=O)[nH]c(=O)[nH]2)n1-c1cc(C)ccc1C (configuration not stated)	0.66
CN(CC(=O)Nc1cccc(F)c1)C(=O)c1cccc(-n2cccc2)c1	-2.98

Compound	inhibition [%]
N#CC1=C(N)OC2=C(CCC/C2=C/c2ccoc2)C1c1ccoc1 (configuration not stated)	1.5
O=C(CCN1C(=O)/C(=C/c2cccs2)SC1=S)NC1=NCCS1	3.86
O=[N+]([O-])c1cc(CN2CCOCC2)c2cccnc2c1O	17.9
Cc1cc(C(=O)CCl)c(C)n1-c1c(C)n(C)n(-c2ccccc2)c1=O	3.61
CCOc1ccc(Nc2nc3ccccc3n3nnnc23)cc1	-1.63
O=C(O)C1Nc2c(C(=O)N3CCOCC3)cccc2C2C=CCC12 (configuration not stated)	0.78
CCOC1(OCC)N=C(N)C2(C#N)C(c3cccc(OC)c3OC)C12C#N (configuration not stated)	5.56
Cc1ccc(CCC(=O)Nc2ccc(S(N)(=O)=O)cc2)o1	2.11
CCNc1ccc(Br)cc(C(=O)/C=C/c2ccc3c(c2)OCO3)c1=O	-2.1
COc1ccc2[nH]c3c4c(ccc3c2c1)C(=O)C=CC4=O	5.16
CC1=C(C#N)C(=O)N(C)C(C)(C)C1	3.56
O=C(C1CCCN1S(=O)(=O)c1cccc2cccnc12)N1CCN(c2ccccc2)CC1 (configuration not stated)	18
Cc1oc(-c2ccc(Cl)cc2)cc1-c1nn2c(-c3ccoc3C)nnc2s1	11.2
COC(=O)Cn1c(CCC(=O)O)ccc1-c1ccccc1	1.29
O=C(N/N=C/c1cn(Cc2cccc(F)c2)c2ccccc12)c1cc(O)cc(O)c1	6.55
CCOc1ccc(-c2nnn(CC(=O)c3ccc4c(c3)OCCO4)n2)cc1OCC	-2.88
O=C(/C=C/c1ccco1)NC(=S)Nc1ccccc1N1CCOCC1	4.93
Cc1cccc(C)c1NC(=O)CSc1nnc(-c2ccco2)c(-c2ccco2)n1	4.93
O=C(c1cc(-c2ccco2)on1)N1CCN(c2ccccc2)CC1	-4.83
C=CCn1c(COc2ccc(F)cc2)nnc1SCC(=O)NC(=O)NCc1ccco1	0.17
COC(C(=O)C(O)C(C)O)C1Cc2cc3cc(OC4CC(OC5CC(O)C(O)C(C)O5)C(O)C(C)O4)c(C)c(O)c3c(O)c2C(=O)C1OC1CC(OC2CC(OC3CC(O)C(OC)C(C)O3)C(O)C(C)O2)C(O)C(C)O1 (configuration not stated)	-1.16
O=C(OC1CCCCC1)c1ccc2c(c1)C1C=CCC1C(C(=O)O)N2 (configuration not stated)	15.7

Compound	inhibition [%]
Cc1ccc(N2C(=O)/C(=C\c3ccco3)SC2=S)cc1	-2.25
O=[N+]([O-])c1c(NCCCO)cc(SCc2ccco2)c2nonc12	27.4
CNC(=O)[C@@H]1C[C@H]1[C@@H](NC(=O)OCc1ccccc1)c1ccccc1	2.14
Cc1cc(C(=O)CSc2nnc(-c3ccco3)o2)c(C)n1Cc1ccco1	0.59
COc1cccc(C2C(C#N)=C(N)OC3=C2C(=O)CC(c2ccco2)C3)c1OCc1ccc(F)cc1 (configuration not stated)	1.37
Clc1ccc(OCc2nn3c(-c4ccco4)nnc3s2)c(Cl)c1	-1.9
c1cn2cc(CSC3CCCCC3)nc2s1	2.38
CN1CCc2nc3ccc(Cl)cc3c(-c3ccccc3Cl)c2C1	15.3
C(=C\c1ccco1)/C=N/n1cnnc1	-4.46
Cc1occc1-c1nnc(SCC(=O)N2CCN(c3ccccc3)CC2)n1C	11.3
CN(C)c1ccc(NC(=O)CSc2nc3ccccc3c(=O)n2C2CCCCC2)cc1	2.21
COc1ccc(-n2c(Cc3cccn3C)nnc2SCC(N)=O)cc1	7.71
C=CCn1c(O)c(C(CC)=NCCN2CCOCC2)c(=O)[nH]c1=O	1.31
CCc1ccc(CC)c(S(=O)(=O)Nc2ccc(C(=O)O)c(O)c2)c1	4.62
O=C(O)C1Nc2c(Cl)cc(Cl)c(Cl)c2C2C=CCC12 (configuration not stated)	2.36
CCOc1ccc(NCC2CCOC(C)(C)C2)cc1 (configuration not stated)	9.47
CCOC(=O)c1cc(NC(=O)N2CCCc3ccccc32)c(C)nc1C	-1.62
C=CCN=c1scc(-c2ccco2)n1/N=C/c1ccc(O)c(O)c1O	7.15
C=C(C)C(=O)Nc1cccc(C2=NOC3(C2)C[C@@H](C(N)=O)N(C(=O)CC(c2ccccc2)c2ccccc2)C3)c1 (some centres not stated)	-2.21
COc1cccc(C(C#N)N2CCCCC2)c1O (configuration not stated)	0.26
COc1cccc(CNC(=O)CCNS(=O)(=O)c2cccs2)c1	2.89
CC(C)n1c(=NC(=O)c2ccco2)c(C#N)cc2c(=O)n3ccccc3cc21	7.91

Compound	inhibition [%]
CNC(=O)c1ccccc1NC(=O)c1ccc(C)c(S(=O)(=O)N2CCCCC2)c1	3.71
CCc1ccccc1NC(=O)c1cccc(NC(=O)/C=C/c2ccco2)c1	-3.66
COc1cccc(-n2c(Cc3cc(=O)[nH]c(=O)[nH]3)nnc2SCC(=O)NC2CCCC2)c1	-1.98
CCOC(=O)/C=C1\SCC(=O)N1CC(=O)NC(C)c1ccc(F)cc1 (configuration not stated)	0.82
N#C/C(=C\c1ccc([N+](=O)[O-])o1)C(=O)Nc1ccc(F)cc1	-4.89
CCOC(=O)C1CCN(C(=O)COc2ccc(S(=O)(=O)NC(C)C)cc2)CC1	-2.82
C=CCOC(=O)C1=C(C)NC(SCC(=O)Nc2ccccc2)=C(C#N)C1c1ccco1 (configuration not stated)	-0.21
COc1ccc(-n2c(C)cc(C(=O)CSc3nn4c(=O)c(C(C)(C)C)nnc4s3)c2C)cc1	-3.69
CC1(C)OC(=O)C(=C2CCCN2)C(=O)O1	2.43
O=C(O)/C(=C/c1ccco1)NC(=O)c1ccccc1	2.44
CN1CCC(N(C)C(=O)COc2ccccc2-c2ccccc2)CC1	5.49
CC/C(=C\C(=O)c1ccncc1)Nc1ccc(O)cc1	20.5
CC1(C)CCCN(C(=O)c2coc(=O)c(Br)c2)C1	1.09
FC(F)(F)c1cc(-c2ccco2)nc(NCc2cccnc2)n1	-1.65
Cc1cc(C(=O)CSc2nnnn2C)c(C)n1CCc1ccc(Cl)cc1	5.37
COC(=O)c1ccc(COc2ccccc2/C=C(\C#N)C(=O)Nc2c(C)cc(C)cc2C)cc1	-3.51
CCOc1cccc(CNCCNC(=O)c2nonc2N)c1	-2.13
COCCNc1nnc(SC(C)C(=O)Nc2ccc(-c3nc4ccc(C)cc4s3)cc2)s1 (configuration not stated)	-10.4
Cc1cc(C(=O)CSc2nnc(-c3ccccc3)n2Cc2ccc3c(c2)OCO3)c(C)n1C	-0.57
